Assay results published in article PMC5540273 (PLoS ONE, 2017).

What was measured:
Settings in all cases: concentration: 1 μM, replicates: in singlicate; n = 1
[1] = test system: CDK8
[2] = test system: CDK9
[3] = test system: CDKL1
[4] = test system: CDKL2
[5] = test system: CDKL3
[6] = test system: CDKL5
[7] = test system: CHEK1
[8] = test system: CHEK2
[9] = test system: CIT
[10] = test system: CLK1
[11] = test system: CLK2
[12] = test system: CLK3
[13] = test system: CLK4
[14] = test system: CSF1R-autoinhibited
[15] = test system: CSF1R
[16] = test system: CSK
[17] = test system: CSNK1A1L
[18] = test system: CSNK1A1
[19] = test system: CSNK1D
[20] = test system: CSNK1E
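Also: KINOMEscan kinase panel screen.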

Row | Structure (SMILES) | %Inh [1] [%] | %Inh [2] [%] | %Inh [3] [%] | %Inh [4] [%] | %Inh [5] [%] | %Inh [6] [%] | %Inh [7] [%] | %Inh [8] [%] | %Inh [9] [%] | %Inh [10] [%] | %Inh [11] [%] | %Inh [12] [%] | %Inh [13] [%] | %Inh [14] [%] | %Inh [15] [%] | %Inh [16] [%] | %Inh [17] [%] | %Inh [18] [%] | %Inh [19] [%] | %Inh [20] [%]
1 | O=C(NC1CCN(c2ccnc(Nc3ccc(F)cc3)n2)C1)c1cc2ccccc2s1 (stereo not shown) [GSK1379716] | 52 | 6 | 0 | 40 | 0 | 5 | 0 | 38 | 33 | 29 | 0 | 14 | 30 | 3 | 2 | 0 | 11 | 0 | 0 | 28
2 | Clc1ccc(-c2nn3ncccc3c2-c2ccnc(Nc3ccc4c(c3)OCCO4)n2)cc1 [GW829116] | 20 | 0 | 0 | 4 | 0 | 0 | 0 | 2 | 89 | 0 | 0 | 0 | 0 | 0 | 87 | 0 | 17 | 77 | 94 | 98.6
3 | COc1cccc(NC(=O)NC2CCN(c3ccnc(Nc4cc(OC)c(OC)c(OC)c4)n3)C2)c1 (stereo not shown) [GSK1379763] | 39 | 10 | 0 | 52 | 0 | 0 | 0 | 54 | 23 | 12 | 11 | 0 | 0 | 6 | 34 | 15 | 0 | 0 | 0 | 0
4 | CCCCc1nn2ncccc2c1-c1ccnc(Nc2ccc(N3CCN(C)CC3)cc2)n1 [GW684941] | 26 | 0 | 22 | 99.3 | 66 | 0 | 0 | 13 | 30 | 8 | 3 | 0 | 0 | 73 | 99.9 | 7 | 46 | 93.1 | 90.9 | 99.4
5 | COc1cc(Nc2ncc3c(C)nc(-c4cc5ccccc5[nH]4)n3n2)cc(OC)c1OC [GW869516] | 44 | 0 | 46 | 1 | 8 | 0 | 0 | 0 | 100 | 88 | 75 | 36 | 43 | 0 | 0 | 13 | 0 | 30 | 0 | 15
6 | COc1cc(Nc2nccc(N3CCC(NC(=O)c4cc5ccccc5s4)C3)n2)cc(OC)c1OC (stereo not shown) [GSK1379760] | 38 | 5 | 11 | 43 | 13 | 1 | 0 | 16 | 0 | 4 | 0 | 0 | 13 | 23 | 18 | 0 | 0 | 41 | 10 | 0
7 | COc1cc2c(cc1OCCN1CCNCC1)ncc1c3ccc(C#N)cc3[nH]c21 | 19 | 8 | 19 | 0 | 10 | 0 | 84 | 46 | 98.8 | 95.7 | 86 | 27 | 91.7 | 98.4 | 51 | 12 | 0 | 40 | 8 | 0
8 | O=C(Nc1cccc(Oc2ccc3nc(NC(=O)C4CC4)cn3n2)c1)c1ccccc1C(F)(F)F | 26 | 0 | 43 | 26 | 0 | 7 | 0 | 11 | 63 | 26 | 73 | 32 | 0 | 88 | 100 | 11 | 0 | 24 | 0 | 20
